In the library only some 3.9% were active in any assay of this set; here they are far more common.
TROY signal inh = blocks TROY-dependent signaling in reporter cells; Q293 LMP1-TROYcd NF-kB luciferase reporter, 4 h; inhibition, % at 10 µM; 360,000 compounds, 0.98% hits;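 active = compounds whose plate-normalised and pattern-corrected inhibition of the luciferase reporter signal at the single screening dose is 50% or more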
Peg3 promoter = reduces Peg3 promoter-driven luciferase expression in HeLa; HeLa PEG-Prom luciferase reporter, luminescence, overnight; inhibition, % at 20 µM; 360,000 compounds, 1.7% hits;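 active = inhibition of at least 50% at 20 µM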
TWEAK Fn14 block = inhibitors of TWEAK-Fn14 interaction signaling | TWEAK-stimulated Fn14 reporter cells, luciferase luminescence, 8 h | inhibition, % at 10 µM | 360,000 compounds, 2% hits | AID 1159606; in the data active = inhibition above about 50%
HIF-2a block = blocks HIF-2a reporter activity. 786-0 RCC cells HIF-2a reporter, luciferase luminescence, overnight. AID 624352. 360,000 compounds, 0.72% hits. inhibition, % at 18.8 µM;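 active = inhibition of the luminescence signal of 40% or more relative to plate controls, in a single-dose primary screen at 18.75 µM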
KKLEB cytotox = reduces viability of KKLEB cystic fibrosis airway cells | KKLEB CF airway cells viability, ATPlite luminescence, overnight; active compounds read low; cells stimulated with P. aeruginosa culture filtrate | activity change (cytotoxicity), % at 5 µM | 360,000 compounds, 0.36% hits | AID 602141;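 active = corrected activity change at or below -50% at 5 µM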
CF NFkB inh = cystic fibrosis NF-kB activation inhibition; 360,000 compounds, 0.86% hits; inhibition, % at 5 µM; KKLEB NF-kB-GFP reporter, PAF-induced, GFP fluorescence overnight;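 active = at least 50% inhibition at 5 µM, scaled per plate between neutral and stimulator controls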;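 also: PAF is a Pseudomonas aeruginosa culture filtrate used as stimulus; plate controls were PAF-stimulated DMSO wells for no effect and unstimulated DMSO wells for full effect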
* = called active by the depositor.

SMILES	TROY signal inh	Peg3 promoter	TWEAK Fn14 block	HIF-2a block	KKLEB cytotox	CF NFkB inh
COC(=O)c1cscc1S(=O)(=O)Cc1ccccc1	-2	0	23	0	2	5
Cc1cc(-c2cccnc2)c(C#N)c(SCc2cccc(F)c2)n1	2	12	-29	14	-62*	54*
OCC(Cc1ccccc1)Nc1c2ccccc2nc2ccccc12 (centres undefined)	-27	5	-34	10	-12	-103
CCc1ccc(/C=N/NC(=O)c2ccccn2)cc1	42	10	86*	-17	-22	-8
CC(=O)c1cccc(-c2ccnc3c2CC(C(=O)Nc2cccc(C(F)(F)F)c2)O3)c1 (centres undefined)	38	36	48	-1	-8	3
CC(CCc1ccccc1)NC(=S)NC1CCCCC1 (centres undefined)	-12	12	-39	-3	6	7
CCOC(=O)C1C(=O)NC(N2CCN(c3ccccc3)CC2)=NC1c1ccccc1 (centres undefined)	-1	2	-10	-14	-12	-5
COc1ccccc1NC(=O)Nc1nc(C(N)Cc2ccc(C(F)(F)F)cc2)cs1 (centres undefined)	18	96*	22	4	-2	14
O=C(COC(=O)c1cc([N+](=O)[O-])ccc1N1CCOCC1)Nc1ccc(Cl)cn1	5	53*	4	13	-15	22
CC(C)(C)OC(=O)NCCCCCNC(=O)c1[nH]cnc1C(=O)Nc1cc(Br)ccc1F	22	10	76*	-9	-5	6
Cc1ccc(S(=O)(=O)N2CCN(CC(=O)NC(=O)NCc3ccco3)CC2)cc1C	-18	7	-5	13	-15	3
CC1C/C(=C/c2cccn2C)C(=O)/C(=C/c2cccn2C)C1 (centres undefined)	-11	-18	15	-49	6	-53
CCOC(=O)C1C(C(=O)OC)=C(C2=CCCCC2)c2ccccc2N1S(=O)(=O)C(F)(F)F (centres undefined)	3	-2	4	9	-6	28
C#C[C@]1(O)CCC2C3CCC4=Cc5oncc5CC4(C)C3CCC21C (some centres undefined)	51*	18	0	20	23	18
O=C(Nc1ccccc1)N1CCNCC1	90*	4	8	20	-8	-9
CCCn1c(C)cc(C(=O)COc2ccc(C)nc2[N+](=O)[O-])c1C	26	12	45	26	0	-4
CCCCCc1cc(=O)oc2c(C(CCN3CCCCC3)c3cc(OC)c(OC)c(OC)c3)c(OC)cc(OC)c12 (centres undefined)	12	90*	-46	10	-9	3
CCOc1ccc(-c2csc(/C(C#N)=C\c3ccc(O)c([N+](=O)[O-])c3)n2)cc1	71*	12	104*	-124	-16	42
COc1ccccc1N1CCN(C(=O)C(=O)c2cn(CC(=O)N3CCCCCC3)c3ccccc23)CC1	-7	19	-5	2	-6	-3
CC(C)c1ccc(NC(=O)CCS(=O)(=O)c2cccc3nonc23)cc1	-11	2	-11	-1	5	5
COCCCNC(=O)[C@H](CSCc1ccccc1)N1Cc2ccccc2C1=O	4	-24	-16	-8	6	16
COc1cc(-c2nc(-c3ccc(NC(=O)c4ccc(Br)o4)cc3)no2)cc(OC)c1OC	8	11	59*	-162	7	-15
O=C(NCCc1ccccc1)c1cccnc1	-21	-135	7	-142	-12	5
CC(=O)Nc1cccc(N/C=C(\C=O)c2nc3ccccc3o2)c1	-57	-142	-9	-239	-10	-24
O=C(c1ccc([N+](=O)[O-])cc1)N1CCC(Cc2ccccc2)CC1	-6	15	4	5	8	-11
SMILES	TROY signal inh	Peg3 promoter	TWEAK Fn14 block	HIF-2a block	KKLEB cytotox	CF NFkB inh
Cc1ccc(CONC(=O)c2ccc(Cl)cc2)cc1	-56	-262	-13	-282	10	6
CC(=O)c1c(C)nc2ccccc2c1N	7	10	-15	13	1	-8
CC(=O)c1ccccc1NC(=O)c1ccc2c(c1)NC(=O)C(C)S2 (centres undefined)	-16	-160	-5	-219	-15	-3
CCN(CC)c1ccc(/C=N/NC(=O)c2ccoc2C)cc1	42	-112	63*	-186	-12	8
COc1ccc(-c2cc3nc(-c4ccccc4)cc(N4CCN(C(=O)c5ccoc5)CC4)n3n2)cc1	-25	55*	14	-9	4	-4
CCOc1ncccc1C(=O)N(CCC(C)C)c1c(N)n(Cc2ccccc2)c(=O)[nH]c1=O	-8	-1	17	8	25	-13
Cc1cc(C)n(-c2cccc(C(=O)O)c2)n1	19	5	80*	11	-3	-7
O=C(CSc1nc2ccc(NC(=O)c3ccccc3C(=O)O)cc2s1)Nc1c(Cl)cccc1Cl	11	-11	-1	-15	4	-14
CN(C)CCNC(=O)c1sc2cccc(F)c2c1Cl	-12	-37	-11	-54	5	10
COc1ccc(C(=O)c2c(C(F)(F)F)oc3c2C(=O)c2ccccc2C3=O)cc1OC	51*	89*	58*	4	-65*	88*
Cc1ccc(S(=O)(=O)Nc2ccc(NC(=O)Nc3cccc(C(F)(F)F)c3)cc2)cc1	41	96*	86*	7	-39	49
COc1ccc(Cc2nnc(SCC(=O)N3CCCCC3)o2)cc1	-13	-5	4	-4	-7	3
N#CCSc1nc(N)c(C#N)c(C2CCCCC2)c1C#N	3	32	-25	13	-17	19
COc1ccc(-c2ccc(SCC(=O)c3cccs3)nn2)cc1OC	-10	-33	-27	-33	-10	16
Cc1[nH]c2ccccc2c1/C=N/NC(=O)C1CC1(c1ccccc1)c1ccccc1 (centres undefined)	24	26	66*	-19	-27	5
O=C(Nc1ccc(S(=O)(=O)N2CCOCC2)cc1)c1cc(-c2cc(Cl)ccc2O)n[nH]1	69*	86*	91*	-3	-44	23
CC(=O)Nc1cccc(-c2ccnc3c2CC(C(=O)Nc2cccc(Oc4ccccc4)c2)O3)c1 (centres undefined)	41	51*	57*	22	5	-16
O=C(CCN1C(=O)/C(=C/c2ccccc2Cl)SC1=S)Nc1cccnc1	57*	-29	-8	-19	1	-34
OCCOCCN1CCN(C2=Nc3ccccc3Sc3ccccc32)CC1	-4	-15	-13	-17	-1	34
O=C(Nc1ccc2nc(-c3ccccc3)[nH]c2c1)c1ccco1	-13	-244	-5	-226	8	-36
O=C(Nc1cccc(OCC(=O)N2CCOCC2)c1)c1cccc([N+](=O)[O-])c1	10	12	24	3	3	-16
O=C(NCCCc1ccccc1)c1cccc(Br)c1	-43	-90	-25	-113	-9	14
